An excerpt weighted towards active compounds, which were near 7% of everything screened.
KLK7 zymogen act: activators of human kallikrein-7 zymogen; activation, % at 7 µM; AID 652039; purified proKLK7, EDANS-DABCYL substrate fluorescence; 100% is mature enzyme control, 0% vehicle; hit rate 0.9% among 370,000;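 active = activation above the mean of all tested compounds plus 3 SD, computed per campaign excluding outliers beyond control limits, cut at about 13% in these data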
AHR activator: activates the human aryl hydrocarbon receptor; P35869; AHR-responsive luciferase reporter cells, luminescence; activation, % at 5 µM; hit rate 2.5% among 320,000; in the data active = activation above about 47%;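 also: 0% = vehicle wells and 100% = reference agonist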
rCAG binder: r(CAG) repeat RNA binding; TO-PRO-1 dye displacement fluorescence; AID 651821; inhibition, % at 3 µM; hit rate 1.3% among 370,000;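 active = inhibition above the plate cutoff, the mean of all test compounds on that plate plus 3 SD, cut at about 35% in these data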;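 also: 0% = DMSO alone and 100% = 100 µM mitoxantrone as full dye displacement; higher means more dye released from RNA so lower well fluorescence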
GRIN3A LBD mod: NR3A (human) ligand-binding domain modulation. NR3A LBD differential scanning fluorimetry, Tm shift; 0% = protein alone, 100% = glycine-bound protein. Tm shift relative to glycine control, % at 25 µM. hit rate 2.5% among 340,000. AID 1259313;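 active = melting temperature shift of at least 10% of the positive control shift, at one fixed dose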
ADAM17 inh: inhibits human ADAM17. P78536. recombinant ADAM17, EDANS/DABCYL FRET peptide cleavage. inhibition, % at 6.95 µM. hit rate 0.83% among 370,000. AID 720648;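 active = inhibition above the mean of compounds lying between control limits plus 3 SD, set per campaign, cut at about 8.5% in these data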;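 also: 0% = DMSO-only wells as the low control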
ADAM10 inh: inhibitors of human ADAM10; O14672; recombinant ADAM10, EDANS/DABCYL FRET peptide cleavage, 3 h; inhibition, % at 7 µM; hit rate 0.62% among 370,000; AID 720582;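 active = inhibition above a per-campaign cutoff equal to the mean of compounds falling between control-based bounds plus 3 SD, cut at about 20% in these data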;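 also: 0% = DMSO wells while the 100% control is not disclosed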
Target sequence (O14672 214-748 limits assumed): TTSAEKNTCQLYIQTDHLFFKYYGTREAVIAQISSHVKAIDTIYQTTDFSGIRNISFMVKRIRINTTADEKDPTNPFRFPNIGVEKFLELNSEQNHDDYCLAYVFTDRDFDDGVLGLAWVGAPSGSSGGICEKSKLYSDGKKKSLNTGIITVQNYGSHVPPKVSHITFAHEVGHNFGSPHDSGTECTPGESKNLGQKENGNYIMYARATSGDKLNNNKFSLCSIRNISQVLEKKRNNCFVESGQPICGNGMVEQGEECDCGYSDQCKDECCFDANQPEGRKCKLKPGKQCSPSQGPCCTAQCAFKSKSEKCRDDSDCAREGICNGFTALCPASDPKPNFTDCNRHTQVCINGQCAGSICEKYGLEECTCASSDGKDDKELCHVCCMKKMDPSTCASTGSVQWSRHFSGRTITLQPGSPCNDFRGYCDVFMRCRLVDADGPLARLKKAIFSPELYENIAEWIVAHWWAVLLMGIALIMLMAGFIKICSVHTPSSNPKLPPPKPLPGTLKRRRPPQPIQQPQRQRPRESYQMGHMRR
proKLK7 act conf: confirmation of human kallikrein-7 zymogen activators. shares compounds with KLK7 zymogen act. activation, % at 7 µM. purified proKLK7, EDANS-DABCYL substrate fluorescence; scaled: vehicle 0, mature enzyme 100. hit rate 68% among 3,200;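 active = activation, as change over the incubation, above the mean of all tested compounds plus 3 SD, cut at about 13% in these data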
EDANS-DABCYL int: counter-screen for kallikrein-7 activators: EDANS-DABCYL optical interference. shares compounds with KLK7 zymogen act. EDANS-DABCYL substrate fluorescence interference, no enzyme, 4 h; solvent 0%, active enzyme control 100%. activation, % at 7 µM. hit rate 80% among 3,200. AID 686952;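 active = activation above the all-compound mean plus 3 SD, ignoring values outside control-based bounds, cut at about 4.8% in these data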;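 also: value is the 4 h activation minus the activation read at time zero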
K7 EDANS ctr: EDANS fluorescence interference in dose response, no enzyme; shares compounds with KLK7 zymogen act; EDANS-DABCYL peptide fluorescence interference; EC50, µM; hit rate 20% among 250; AID 720493;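 active = compounds that raise the fluorescence signal in this interference counterscreen, with EC50 at or below 10 µM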;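 also: intact quenched peptide substrate alone read at 355 nm excitation and 520 nm emission; signal is fluorescence gain from T0 to T4 after four hours at room temperature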
Active calls of the source: *; i = inactive; x = no result shown; ! = repeats disagree.

SMILES	KLK7 zymogen act	AHR activator	rCAG binder	GRIN3A LBD mod	ADAM17 inh	ADAM10 inh	proKLK7 act conf	EDANS-DABCYL int	others
O=C(NCCCN1CCOCC1)c1cc2c(=O)[nH]c3ccccc3c2s1	14*	-3	6	-1	-456	i	11	12*
COCCN1C=C(C(=O)OC)C(c2ccc(Cl)cc2)C(C(=O)OC)=C1	31*	1	-5	-2	i	i	-71	-71
Nc1cc(Nc2ccccc2)c2nonc2c1[N+](=O)[O-]	13*	-1	4	0	6	5	-1	0
CC(=O)Oc1cc2oc(=O)c3c(c2cc1Cl)CCC3	74*	0	2	2	i	i	340*	403*
COc1ccc(/C=N/NC(=O)c2cccnc2)cc1CSc1ccccn1	0	12	-3	-2	2	1	x	x
CCCCN(C)C(=O)CSc1nnc(-c2cccnc2)n1C1CCCCC1	0	x	0	x	0	-1	x	x
C=CCN(C)CC#Cc1ccc(C)cc1	0	x	-1	x	-3	-2	x	x
CSc1nnc(C)c(=O)n1COC(=O)c1ccc(S(=O)(=O)N2CCCC2)cc1	0	3	0	9	0	5	x	x
Cc1oc2c(CN3CCOCC3)c(O)ccc2c(=O)c1-c1ccc(Cl)cc1	49*	0	-7	1	-253	i	7	6.1*
CN1CCN(C(=O)C2=C[C@@H](c3csc4ccccc34)C[C@@H](OCc3ccc(CO)cc3)O2)CC1	1	1	-7	1	-1	-2	x	x
Cc1c(C)c2c(OCC(=O)O)cc3c(c2oc1=O)CCC(C)(C)O3	33*	3	5	1	i	i	61*	73*
C/C(=N\NC(=O)c1ccncc1)c1cc2ccccc2oc1=O	0	4	1	4	-2	1	x	x
COc1ccccc1C1C(C(C)=O)=C(O)C(=O)N1c1ccc(O)cc1 (stereo not given)	0	-3	-1	0	1	-3	x	x
CCOc1ncccc1C(=O)Nc1ccc2nc(C)sc2c1	0	10	2	-1	2	7	x	x
Cn1c(=O)c2c(C(=O)O)cc(-c3ccccc3)nc2n(Cc2ccccc2)c1=O	38*	-7	17	0	-27	-66	59*	65*
O=C(COC(=O)c1cc(Cl)ccc1O)NNC(=O)c1ccccc1F	86*	-2	2	2	-10	-28	137*	124*
COC(=O)C[C@@H]1CC[C@@H](NC(=O)Nc2cc(F)ccc2F)[C@@H](CO)O1	0	x	0	x	-6	-9	x	x
CCS(=O)(=O)NCc1ccc2[nH]c3c(c2c1)CCCC3	x	6	x	x	x	x	x	x
O=S(=O)(Nc1cccc(-c2cn3cccnc3n2)c1)c1ccc(Cl)cc1	28*	6	9	-11	-328	i	6	6.4*
CCN(C(=O)[C@@H](C1CC1)[C@@H](O)c1ccc(C(C)=O)cc1)c1ccccc1	0	x	-1	x	-5	-2	x	x
O=C1/C(=C/c2ccccc2Cl)SC(=S)N1CCCC(=O)N(CCO)c1ccccc1	1	-6	1	-14	5	1	x	x
CN(C)CCNc1oc(/C=C/c2ccccc2)nc1C#N	98*	15	0	-4	i	i	66*	69*
CCOC(=O)c1cc2c(=O)n3ccccc3nc2n(CC(C)C)c1=NC(=O)c1ccco1	30*	4	-8	-1	-433	i	24*	26*
N#CC1C(=O)Nc2cccnc21 (stereo not given)	37*	x	2	x	-369	i	34*	33*
CCC(N=c1cc(-c2ccc(OC)cc2)oc2ccc(C)cc12)C(=O)O (stereo not given)	36*	-5	3	-1	i	i	61*	72*

Screens from PubChem.
